CHX counter = Cycloheximide Counterscreen for Small Molecule Inhibitors of Shiga Toxin | actives 12% (n = 300,000) | AID 2314, 2010 | max response, % | cell reporter, cycloheximide protein synthesis inhibition counterscreen; in the data active = max response mostly above about 13%, no sharp cut-off; inactive = mostly below about 14%; also: read at 38.3 µM for the half of the compounds with a filed dose; 0% is about no effect
LmPK inh = qHTS Assay for Inhibitors of Leishmania Mexicana Pyruvate Kinase (LmPK) | purified LmPK, Kinase-Glo ATP luminescence, 1 h | Potency, µM (series often up to 57.5 µM), inactives show at the top dose activity change, negative = inhibition, hits mostly inhibitors | actives 0.37% (n = 290,000) | AID 1721, 2009; also: potency is read from the fitted curve at half-maximal effect; % is scaled to controls: 0 for no effect and ±100 for the full control effect
Target sequence (Q27686 whole entry, looked up): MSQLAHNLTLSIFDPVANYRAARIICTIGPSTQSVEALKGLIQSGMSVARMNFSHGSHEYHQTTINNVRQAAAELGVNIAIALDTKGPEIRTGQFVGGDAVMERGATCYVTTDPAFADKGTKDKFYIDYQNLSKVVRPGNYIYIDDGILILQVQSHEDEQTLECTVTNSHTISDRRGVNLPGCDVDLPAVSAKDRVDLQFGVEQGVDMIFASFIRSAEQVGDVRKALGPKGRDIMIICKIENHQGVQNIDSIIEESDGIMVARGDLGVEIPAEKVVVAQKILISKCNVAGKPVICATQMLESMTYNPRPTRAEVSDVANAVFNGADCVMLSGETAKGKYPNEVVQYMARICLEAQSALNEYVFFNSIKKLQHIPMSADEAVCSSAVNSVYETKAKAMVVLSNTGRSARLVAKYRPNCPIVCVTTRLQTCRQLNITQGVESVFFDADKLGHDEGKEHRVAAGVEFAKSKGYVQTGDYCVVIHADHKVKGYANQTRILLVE
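In 50 mM imidazole pH 7.2 with 7 mM MgCl2, LmPK (0.1 nM) turned over PEP (0.5 mM) and ADP (0.1 mM) for 1 h at room temperature. Luciferase read-out of ATP.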
Shiga toxin inh = A qHTS for Small Molecule Inhibitors of Shiga Toxin | inhibition, % at 38.7 µM | Vero cells, Shiga toxin protein synthesis inhibition reporter | actives 9.2% (n = 290,000); in the data active = inhibition mostly above about 28%, no sharp cut-off; inactive = mostly below about 43%; also: 0% is about no effect
Sm TGR inh = qHTS Assay for the Inhibitors of Schistosoma Mansoni Peroxiredoxins; actives 3% (n = 360,000); purified TGR, DTNB reduction, TNB absorbance 405 nm; AID 485364, 2010; Schistosoma mansoni thioredoxin glutathione reductase (TGR), Q962Y6; Potency, µM (titrated, usually from 114 µM), inactives show at the highest dose activity change, negative = inhibition, most hits filed as inhibitors; also: potency is read from the fitted curve at half-maximal effect; % is scaled to controls: 0 for no effect and ±100 for the full control effect; nearly all actives have a fitted effect of over 60% in size
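TGR 20 nM + NADPH 100 uM (dispensed conc.), cpd preinc 15 min RT; start with NADPH (500 uM addition) then DTNB (15 mM addition). Kinetic TNB absorbance, 405 nm filter. Four-parameter Hill fit across titration.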
Giardia FBPA inh = qHTS Assay for Inhibitors of Fructose-1,6-bisphosphate Aldolase from Giardia Lamblia. purified Giardia FBPA. actives 0.71% (n = 290,000). AID 2451, 2010. Potency, µM (highest dose often 59.6 µM), for inactives: at the highest dose activity, negative = inhibition, usual class: inhibitors. A8B2U2; also: potency is read from the fitted curve at half-maximal effect; % is scaled to controls: 0 for no effect and ±100 for the full control effect; nearly all actives have a fitted effect of over 55% in size
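Giardia FBPA (40 nM reagent) was preincubated 10 min at RT with compound (up to 57.5 uM final), then substrate plus GAPDH/TPI/NAD/arsenate coupling system with diaphorase/resazurin was added; resorufin fluorescence (525/598 nm) was read after 20 min.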
TbPYK inhibitor = qHTS of Trypanosoma Brucei Inhibitors. Potency, µM (doses to about 76.8 µM), for the others: at the highest dose activity, negative = inhibition, actives largely listed as inhibitors. actives 0.12% (n = 410,000). TbPYK enzyme, Kinase-Glo Plus ATP luminescence, 45 min. AID 624173, 2012; also: potency is read from the fitted curve at half-maximal effect; % is scaled to controls: 0 for no effect and ±100 for the full control effect; nearly all actives have a fitted effect of over 50% in size
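Luminescent Kinase-Glo Plus end-point after 45 min room-temperature reaction of T. brucei pyruvate kinase started with 130 uM ADP (final). Buffer TEA 50 mM pH 7.2 with KCl, MgCl2, BSA, Tween-20; titration-based qHTS with fitted concentration-effect curves.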
* = called active by the depositor. Many of the other results were omitted from the sample, so hits are more common in it than they were. Unless noted, calls follow the shape of the dose curve; as a rule, active = well fitted curve in the direction sought with a large enough effect; inconclusive = small, poorly fitted or top-dose-only effect, or another doubt; inactive = no such curve, though single readings can be large; an effect the other way counts as inactive or inconclusive.

COc1ccc(OC)c(Nc2nc(=O)c3cccnc3s2)c1 was read as CHX counter 4, LmPK inh 2%, Shiga toxin inh 7, Giardia FBPA inh inconclusive and TbPYK inhibitor 35µM*.
O=C(/C=C/c1ccccc1Cl)Nc1ccncc1 was read as CHX counter 25*, LmPK inh -8%, Shiga toxin inh 67*, Sm TGR inh 7%, Giardia FBPA inh -9% and TbPYK inhibitor -4%.
`CC1(C)CC(=O)c2sc(NC(=O)C3COc4ccccc4O3)nc2C1` (stereo not drawn) gave CHX counter 34*, LmPK inh -2%, Shiga toxin inh 32*, Sm TGR inh 3%, Giardia FBPA inh 13% and TbPYK inhibitor 1%.
For O=C(O)c1cc2c(ccc3ccccc32)oc1=O the results were CHX counter -4, LmPK inh -2%, Shiga toxin inh -13, Sm TGR inh -7% and Giardia FBPA inh 10%.
O=C(Nc1nccs1)c1ccc2nccnc2c1 was read as CHX counter 24*, LmPK inh -1%, Shiga toxin inh 45*, Sm TGR inh 1%, Giardia FBPA inh -14% and TbPYK inhibitor 15%.
`Cc1ccc(N=Nc2c(N)n(-c3ccccc3)[nH]c2=O)cc1` gave CHX counter 38*, LmPK inh -7%, Shiga toxin inh 122*, Sm TGR inh 6%, Giardia FBPA inh -4% and TbPYK inhibitor -16%.
Screening c1ccc(CSc2nnnn2-c2ccc3c(c2)OCCO3)nc1 returned CHX counter 21*, LmPK inh 10%, Shiga toxin inh 43, Sm TGR inh 1%, Giardia FBPA inh -1% and TbPYK inhibitor 1%.
Screening CCc1ccc(C2C(C(=O)Nc3ccccc3C)=C(C)Nc3nc(SCc4cccc(OC)c4)nn32)cc1 (stereo not drawn) returned Sm TGR inh 5% and TbPYK inhibitor 2%.
For COc1ccc(NC(=O)C/C(C)=N/NC(=O)c2cccs2)c([N+](=O)[O-])c1 the results were CHX counter 61*, LmPK inh -1%, Shiga toxin inh 120*, Sm TGR inh 2%, Giardia FBPA inh -4% and TbPYK inhibitor -3%.
`Cc1ccc(O)c(NC(=O)/C=C/C(=O)O)c1` gave CHX counter 1, LmPK inh -10%, Shiga toxin inh -7, Sm TGR inh inconclusive, Giardia FBPA inh -3% and TbPYK inhibitor 0%.
Screening CN=c1scc(-c2ccc(F)cc2)n1/N=C/c1ccc(O)c(O)c1 returned CHX counter -10, LmPK inh inconclusive, Shiga toxin inh -10, Sm TGR inh 11µM*, Giardia FBPA inh inconclusive and TbPYK inhibitor -29%.
Screening C=C[C@@]1(C)C[C@H](OC(=O)CSC(C)(C)CNC(=O)[C@@H](N)C(C)C)[C@@]2(C)C(C)CC[C@@]3(CCC(=O)[C@@H]32)[C@H](C)[C@H]1O (stereo partly drawn) returned TbPYK inhibitor 0%.
For CCOC(=O)C(=CNc1ccccc1N1CCOCC1)C(=O)OCC the results were CHX counter 3, LmPK inh -3%, Shiga toxin inh -2, Sm TGR inh 0%, Giardia FBPA inh 8% and TbPYK inhibitor -5%.
For CCN(c1ccccc1)S(=O)(=O)c1ccc(NC(=O)c2nc(S(C)(=O)=O)ncc2Cl)cc1 the results were CHX counter -17, LmPK inh -3%, Shiga toxin inh -12, Sm TGR inh 0.4µM* and TbPYK inhibitor 35%.
Cc1ccc(NC(=O)C(Cc2ccccc2)N2Cc3ccccc3C2=O)cc1Cl (stereo not drawn) was read as Sm TGR inh 3% and TbPYK inhibitor -10%.
`COc1ccc(CCN2C(=O)CSC2=Nc2ccc(C(C)C)cc2)cc1OC` gave CHX counter -3, LmPK inh 0%, Shiga toxin inh -2, Sm TGR inh 7%, Giardia FBPA inh -17% and TbPYK inhibitor 1%.
For O=C(NCCCN1CCCC1=O)Nc1ccc(Cl)cc1 the results were TbPYK inhibitor -14%.
Screening CN1CCN(/N=C/c2ccc(N(C)c3ccccc3)cc2)CC1 returned CHX counter 34*, LmPK inh -1%, Shiga toxin inh 59*, Sm TGR inh -10%, Giardia FBPA inh 0% and TbPYK inhibitor 5%.
Screening O=C(Oc1ccc(-c2ccccc2)cc1)N1CCOCC1 returned CHX counter 39*, LmPK inh -13%, Shiga toxin inh 109*, Sm TGR inh 0%, Giardia FBPA inh -1% and TbPYK inhibitor 0%.
`COc1ccccc1CNc1cc(-c2ccccc2C(F)(F)F)ncn1` gave Giardia FBPA inh 0%.
`CC(=O)c1ccc(NC(=O)/C=C/c2ccc(C)cc2)cc1` gave CHX counter 7, LmPK inh 2%, Shiga toxin inh 48, Sm TGR inh 1%, Giardia FBPA inh 1% and TbPYK inhibitor -1%.
For COc1cccc(NC(=O)N2CCCC2C(=O)Nc2cc(C)ccc2OC)c1 (stereo not drawn) the results were CHX counter -3, LmPK inh -6%, Shiga toxin inh -7, Sm TGR inh -4%, Giardia FBPA inh 9% and TbPYK inhibitor 1%.
Screening COc1ccc(CCNC(=O)c2[nH]c(C)c(C(C)=O)c2C)cc1OC returned CHX counter -1, LmPK inh 0%, Shiga toxin inh 0, Sm TGR inh 0%, Giardia FBPA inh 2% and TbPYK inhibitor 5%.
`CC(=O)N1c2ccc(S(=O)(=O)NCC3CCC(C(=O)Nc4cccc(F)c4)CC3)cc2CC1C` (stereo not drawn) gave Sm TGR inh -2% and TbPYK inhibitor 6%.
Screening COc1ccc(OCc2cc(C(=O)N(C)C3CCOCC3)no2)c2ccccc12 returned CHX counter 47*, LmPK inh 1%, Shiga toxin inh 101*, Sm TGR inh 4%, Giardia FBPA inh inconclusive and TbPYK inhibitor 1%.
Screening CC(C)(C)c1ccc(/C=N/NC(=S)Nc2cccnc2)cc1 returned CHX counter 16*, LmPK inh 4%, Shiga toxin inh 61, Sm TGR inh -2% and Giardia FBPA inh -1%.
Screening C/C(=N\NC(=O)C(O)c1ccccc1)c1ccc(Br)s1 (stereo not drawn) returned CHX counter 15, LmPK inh 1%, Shiga toxin inh 3, Sm TGR inh -7%, Giardia FBPA inh 3% and TbPYK inhibitor -4%.
Screening CC1C(=O)C(C)C(c2cc(Cl)ccc2O)NC1c1cc(Cl)ccc1O (stereo not drawn) returned CHX counter 1, LmPK inh -2%, Shiga toxin inh -3, Sm TGR inh 0%, Giardia FBPA inh -12% and TbPYK inhibitor 8%.
`COc1cc2c(cc1OC)CN(C(=O)c1ccc(Br)o1)CC2` gave CHX counter -1, LmPK inh 3%, Shiga toxin inh 1, Sm TGR inh 40µM*, Giardia FBPA inh -8% and TbPYK inhibitor -8%.
